Screening results from PubChem BioAssay.
This is a sample that favours compounds with a hit; in the whole collection about 6.7% have one here.
T cruzi growth-1: inhibitors of T. cruzi proliferation; T. cruzi beta-gal in NIH3T3, GalScreen luminescence, 90 h; inhibition, % at 8.34 µM; hit rate 5.9% among 77,000;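 active = mean inhibition above about 93%, with at least 55% of replicates each passing it, limit read from the data, passing the limit was not always enough; inconclusive = only one of those two conditions holds; inactive = neither condition holds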
C diff HTS: inhibitors of Clostridium difficile growth | growth activity, negative = inhibition, % at 16 µg/mL (by protocol) | Clostridium difficile clinical isolate growth, OD600, 24 h; hits give low values | AID 1259249 | hit rate 0.25% among 86,000;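 active = mean growth activity at or below -80% and every replicate also at or below -80%; inconclusive = mean at or below -80% but some replicate above -80%; inactive = mean growth activity above -80%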;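 note: 0% = DMSO wells and -100% = levofloxacin 16 µg/mL wells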
Pf Dd2 inh: P. falciparum Dd2 growth inhibition; SYBR Green, 72 h; hits give low values; activity change, % at 10 µM; hit rate 2.3% among 94,000; AID 1159554; in the data active = activity change below about -80%; inconclusive = no clear call, values can overlap the other calls
T cruzi growth-2: Trypanosoma cruzi proliferation inhibition | shares compounds with T cruzi growth-1 | T. cruzi beta-gal in NIH3T3, GalScreen luminescence, 90 h | inhibition, % at 8.35 µM | hit rate 72% among 5,600 | AID 651739;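 active = mean replicate inhibition above about 95% and at least 55% of replicates individually reaching it, limit read from the data; inconclusive = only one of the two criteria is met; inactive = neither criterion is met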
T cruzi growth-3: blocks T. cruzi growth in NIH3T3 host cells. shares compounds with T cruzi growth-1. T. cruzi beta-gal in NIH3T3, GalScreen luminescence, 90 h. inhibition, % at 2.09 µM. hit rate 21% among 5,600. AID 651740;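 active = mean inhibition above about 95%, with at least 55% of replicates also reaching it, limit read from the data; inconclusive = meets just one of the two conditions; inactive = meets neither condition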;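 note: plate controls were neutral control median for no effect and positive control median for full effect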
3T3 cytotox: cytotoxicity in mouse NIH/3T3 fibroblasts; shares compounds with T cruzi growth-1; NIH/3T3 viability, CellTiter-Glo ATP luminescence, 90 h; cytotoxicity (signal decrease), % at 8.35 µM; hit rate 14% among 5,600; AID 651742;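 active = mean signal decrease across replicates above about 35% based on untreated-well scatter, with enough replicates individually passing, limit read from the data; inconclusive = no rule stated though some were filed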;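 note: 0% = median of neutral control wells and 100% = median of positive control wells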
NIH3T3 tox 2: NIH/3T3 (mouse) viability loss | shares compounds with T cruzi growth-1 | NIH/3T3 viability, CellTiter-Glo ATP luminescence, 90 h | inhibition, % at 24.9 µM | hit rate 56% among 5,600 | AID 651744;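 active = mean loss of cell viability signal at or above a set limit, and enough replicates individually reaching it; inconclusive = meets only the mean limit or only the replicate share; inactive = meets neither condition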;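 note: 0% = median of neutral control wells and 100% = median of positive control wells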
Numbers without * were called inactive; ? = inconclusive; . = no result shown.

SMILES | T cruzi growth-1 | C diff HTS | Pf Dd2 inh | T cruzi growth-2 | T cruzi growth-3 | 3T3 cytotox | NIH3T3 tox 2
C[C@H]1CCCCO[C@H](CN(C)S(=O)(=O)c2cccs2)[C@@H](C)CN([C@@H](C)CO)C(=O)c2cc(NC(=O)c3ccccc3)ccc2O1 | 75.9 | -9.1 | -77.9 | . | . | . | .
O=C(C[C@H]1CC[C@@H]2[C@H](COC[C@H](O)CN2Cc2cccc(C(F)(F)F)c2)O1)NCCc1ccncc1 | -58.1 | -0.1 | -9.1 | . | . | . | .
N#C[C@@H]1[C@@H](c2ccc(-c3ccncc3)cc2)[C@@H](CO)N1C(=O)Cc1ccccc1 | ? | -3.0 | -53.4 | -2.8 | -125.1 | 26.6 | 28.4*
C[C@@H]1CCCCO[C@H](CN(C)C(=O)Cc2ccccc2)[C@H](C)CN([C@@H](C)CO)C(=O)c2cc(NC(=O)Nc3ccc(C(F)(F)F)cc3)ccc2O1 | 81.2 | 1.8 | -69.9 | . | . | . | .
COc1ccc(S(=O)(=O)N(C)C[C@@H]2Oc3cc(-c4ccccc4OC)ccc3S(=O)(=O)N([C@@H](C)CO)C[C@@H]2C)cc1 | 125.9* | 11.3 | -61.5 | 114.5* | 100.1* | 45.1* | 24.7
C[C@@H]1CN([C@@H](C)CO)C(=O)c2cccc(NC(=O)c3ccc(-c4nccs4)cc3)c2O[C@@H]1CN(C)Cc1ccccc1 | 71.1 | -6.4 | -21.0 | . | . | . | .
C[C@@H]1CN([C@@H](C)CO)C(=O)c2cc(NC(=O)c3ccccc3)ccc2O[C@@H](C)CCCCO[C@@H]1CN(C)C(=O)C1CCCCC1 | -16.7 | -4.7 | -70.9 | . | . | . | .
CO[C@@H]1CN(C)C(=O)c2ccc(NC(=O)Nc3cc(F)ccc3F)cc2OC[C@@H](C)N(C(=O)c2cnccn2)C[C@H]1C | 4.7 | . | -42.5 | . | . | . | .
CC(C)NC(=O)N1CCCCN2[C@H](CO)[C@H](c3ccc(C#Cc4ccccc4)cc3)[C@@H]2C1 | 114.7* | -7.6 | -65.8 | 108.9* | 56.5 | 41.5* | 62.2*
CN1[C@@H]2Cn3c(ccc(-c4ccccc4)c3=O)[C@H]1[C@@H](C(=O)N1CCC(Cc3ccccc3)CC1)[C@@H]2CO | 46.9 | -0.8 | -3.5 | . | . | . | .
CC(C)NC(=O)N1CCCCN2[C@H](C1)[C@H](c1ccc(C#C[C@H](C)O)cc1)[C@@H]2CO | 18.8 | -9.7 | 55.8 | . | . | . | .
C[C@@H]1CN([C@H](C)CO)C(=O)c2cc(NC(=O)NC3CCCCC3)ccc2O[C@@H]1CN(C)Cc1ccc(-c2ccccc2)cc1 | 48.3 | -0.7 | 13.8 | . | . | . | .
COc1ccc(-c2ccc3c(c2)[C@@H]2[C@@H](CCN2C(=O)Cc2ccccn2)[C@@H](CO)N3C)cc1 | ? | -8.9 | -56.2 | 107.1* | 84.1 | -30.0 | -11.9
Cc1noc(C)c1NC(=O)Nc1ccc2c(c1)C(=O)N([C@@H](C)CO)C[C@H](C)[C@@H](CN(C)C(=O)Nc1cccc3ccccc13)OCCCC[C@H](C)O2 | 31.9 | -8.8 | -45.6 | . | . | . | .
O=C(NC1CCCC1)N1CC(=O)N2[C@H](C1)[C@@H](c1ccc(/C=C/c3ccccc3)cc1)[C@@H]2CO | . | -1.8 | -27.2 | . | . | . | .
CO[C@H]1CN(C)C(=O)c2ccc(NC(C)=O)cc2OC[C@H](C)N(C(=O)c2ccncc2)C[C@@H]1C | 21.4 | . | -19.9 | . | . | . | .
COc1ccc(S(=O)(=O)N[C@H]2CC[C@@H](CCn3cc(-c4ccccc4F)nn3)O[C@@H]2CO)cc1 | -8.9 | -3.3 | -42.7 | . | . | . | .
Cc1cccc(-c2ccc([C@@H]3[C@H]4CN(C(=O)c5cccnc5)CCCCN4[C@H]3CO)cc2)c1 | 104.3* | -0.8 | 43.6 | 73.0 | 29.6 | 10.8 | 42.0*
CCCNC(=O)N1CC2(CCN(C(=O)COC)CC2)c2c(n(C)c3cc(OC)ccc23)[C@H]1CO | . | . | 30.9 | . | . | . | .
COc1ccc(S(=O)(=O)N(C)C[C@@H]2OCCCC[C@@H](C)Oc3ccc(N(C)C)cc3C(=O)N([C@@H](C)CO)C[C@H]2C)cc1 | 4.9 | -1.0 | -35.7 | . | . | . | .
CNC[C@H]1OCCCC[C@H](C)Oc2ccc(NC(=O)c3ccccc3)cc2C(=O)N([C@H](C)CO)C[C@@H]1C | ? | -2.2 | 4.5 | 99.1* | -0.8 | 25.5 | 8.3
C[C@@H]1CN([C@H](C)CO)C(=O)c2cccc(NC(=O)C3CCOCC3)c2O[C@H]1CN(C)Cc1ccc2c(c1)OCO2 | 4.9 | 4.5 | 11.2 | . | . | . | .
C[C@@H]1CCCCO[C@@H](CN(C)Cc2ccc3c(c2)OCO3)[C@@H](C)CN([C@@H](C)CO)C(=O)c2cc(NC(=O)Cc3ccccc3)ccc2O1 | 103.0 | 5.7 | -54.9 | . | . | . | .
